The results in this text go back to PubChem BioAssay (Tox21).

Inconclusive results are not listed. Calls of active or inactive are those of the source. Calls come from the whole dose curve.
% is set by controls: 0 for no effect and ±100 for the full control effect.

The assay deals with Peroxisome proliferator-activated receptor delta (Homo sapiens) (UniProt Q03181). Nature of the assay: qHTS assay to identify small molecule agonists of the peroxisome proliferator-activated receptor delta (PPARd) signaling pathway (AID 743212). Particulars: HEK293H PPARd-UAS-bla, beta-lactamase FRET ratio, 17 h; series mostly up to 62.6 µM; activation: at the top concentration. An excerpt: U.S. Tox21 Program National Center for Advancing Translational Sciences [NCATS] NIH Chemical Genomics Center [NCGC] U.S. Environmental Protection Agency [EPA] National Institutes of Environmental Health Sciences [NIEHS] National Toxicology Program [NTP] U.S. Food and Drug Administration [FDA] Tox21 Assay Overview: The peroxisome proliferator-activated receptors (PPARs) are lipid-activated transcription factors of the nuclear receptor superfamily with three distinct subtypes namely PPAR alpha, PPAR delta (PPARd) and PPAR gamma. All these subtypes heterodimerizes with Retinoid X receptor (RXR) and have different physiological functions. […] To identify the compounds that activate PPAR-delta signaling, GeneBLAzer PPAR delta UAS-bla HEK293H cell line (Invitrogen, Carlsbad, CA, USA) containing a beta-lactamase reporter gene under the control of an Upstream Activator Sequence (UAS) was used to screen the Tox21 compound library.
Chain of Peroxisome proliferator-activated receptor delta (Homo sapiens) (Q03181 whole entry, looked up): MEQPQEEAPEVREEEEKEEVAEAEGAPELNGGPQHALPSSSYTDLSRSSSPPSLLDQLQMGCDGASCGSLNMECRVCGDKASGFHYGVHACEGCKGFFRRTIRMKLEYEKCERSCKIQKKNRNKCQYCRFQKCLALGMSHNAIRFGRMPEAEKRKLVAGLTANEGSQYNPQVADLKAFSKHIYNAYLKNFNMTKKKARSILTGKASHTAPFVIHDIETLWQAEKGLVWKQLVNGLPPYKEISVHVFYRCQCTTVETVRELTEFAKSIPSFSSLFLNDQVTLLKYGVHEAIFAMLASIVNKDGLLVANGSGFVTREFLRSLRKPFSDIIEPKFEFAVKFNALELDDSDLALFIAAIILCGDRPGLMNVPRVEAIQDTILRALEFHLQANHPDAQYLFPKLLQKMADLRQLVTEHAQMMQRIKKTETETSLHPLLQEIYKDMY
Tox21 Assay Protocol Summary: PPARd-bla cells were dispensed at 3000 cells/6uL/well in 1536-well black wall/clear bottom plates using a Multidrop Combi (Thermo Fisher Scientific, Waltham, MA) dispenser. After the assay plates were incubated at 37 C and 5% CO2 for 5 h, 23 nL of compounds dissolved in DMSO, positive controls or DMSO only was transferred to the assay plate by a Pintool station (Kalypsys, San Diego, CA). The assay plates were incubated at 37C for 17 h. After 1 uL of LiveBLAzerTM B/G FRET substrate was added using a Bioraptr Flying Reagent Dispenser (FRD) workstation (Beckman Coulter, Indianapolis, IN, USA), the plates were incubated at room temperature for 2 h, and fluorescence intensity was measured by an Envision plate reader (PerkinElmer, Shelton, CT).
As for `Cc1cccc(Cc2cnc[nH]2)c1C`, the “activation” value is 2.38% (inactive).

For `CCNS(=O)(=O)C(F)(F)C(F)(F)C(F)(F)C(F)(F)C(F)(F)C(F)(F)C(F)(F)C(F)(F)F`, the “activation” value was 0.717% (inactive).

Consider `O=[N+]([O-])c1ccc(CCl)cc1`, for which the “activation” value was 2.37% (inactive).

With `[O-][Cl+3]([O-])([O-])O`, the “activation” value was 4.57% [at 81.1 µM] (inactive).

On to `O=C(O)[C@H](O)[C@@H](O)C(=O)O`, for which the “activation” value was 0.909% (inactive).

On to `BrCCCBr`, for which the “activation” value was -4.95% [at 81.1 µM] (inactive).

Turning to `O=Cc1ccccc1`, the “activation” value was -0.0184% [at 81.1 µM] (inactive).

As for `CO/N=C(/C1=NOCCO1)c1ccccc1Oc1ncnc(Oc2ccccc2Cl)c1F`, the “activation” value was -6.73% (inactive).

Consider `CC(C)=CC1C(C(=O)OC(C#N)c2cccc(Oc3ccccc3)c2)C1(C)C` (stereo not given), for which the “activation” value is 2.29% (inactive).

For `FC(F)C(F)(F)OCC(Cn1cncn1)c1ccc(Cl)cc1Cl` (stereo not given), the “activation” value is 1% (inactive).

In the case of `Cc1nn(-c2cc(NS(C)(=O)=O)c(Cl)cc2Cl)c(=O)n1C(F)F`, the “activation” value is -2.6% (inactive).

On to `N#Cc1ccc(N(CC(N)=O)CC(F)(F)F)cc1C(F)(F)F`, for which the “activation” value is -1.57% (inactive).

For `NC1CCC(CC2CCC(N)CC2)CC1` (stereo not given), the “activation” value was -3.36% (inactive).

As for `CC(C)=CCN1CC[C@@]2(C)c3cc(O)ccc3C[C@@H]1[C@@H]2C`, the “activation” value is -2.4% [at 81.1 µM] (inactive).

For the molecule `CCCCc1ccccc1`, the “activation” value was -4.09% (inactive).

Turning to `O=c1[nH]c(Cl)c(Cl)cc1Cl`, the “activation” value is -3.42% (inactive).

On to `O=c1[nH]c2cc(Cl)ccc2n1C1CCNCC1`, for which the “activation” value was 0.0218% (inactive).

In the case of `CNC(=O)CSP(=O)(OC)OC`, the “activation” value is -2.46% (inactive).

`O=C(N[C@H]1N=C(c2ccccc2F)c2cccc3c2N(CC3)C1=O)c1cc2ccccc2[nH]1`: the “activation” value is -4.87% (inactive).

In the case of `CNC(=O)O/N=C(\C)C(C)S(C)(=O)=O` (stereo not given), the “activation” value was 9.77% [at 765 µM] (inactive).

As to `COc1ccc2c3c1O[C@H]1[C@H](O)CC[C@H]4[C@@H](C2)N(C)CC[C@@]341`, the “activation” value is 0.916% [at 81.1 µM] (inactive).

For the molecule `CCN(CC)Cc1nccn1-c1ccc([N+](=O)[O-])cc1C(=O)c1ccccc1Cl`, the “activation” value was -0.0454% (inactive).

For `Cc1c([N+](=O)[O-])cc2c(c1[N+](=O)[O-])C(C)(C)CC2(C)C`, the “activation” value was -0.192% (inactive).

`COc1ccc2[nH]cc(CCN(C(C)C)C(C)C)c2c1`: the “activation” value was 1.54% [at 81.1 µM] (inactive).

On to `O=S1(=O)OCC2C(CO1)C1(Cl)C(Cl)=C(Cl)C2(Cl)C1(Cl)Cl` (stereo not given), for which the “activation” value is -1.33% (inactive).

As for `Clc1ccc(C(Cl)(Cl)Cl)cc1Cl`, the “activation” value was 0.211% (inactive).

With `Clc1c(Cl)c(Cl)c(Cl)c(Cl)c1Cl`, the activation is -6.6% [at 5.95 µM] (inactive).

On to `CCOP(=O)(Sc1ccccc1)Sc1ccccc1`, for which the “activation” value is -2.95% (inactive).

With `O=C(Cl)c1ccccc1F`, the “activation” value is 0.0878% (inactive).

Take `Cc1ccccc1OP(=O)(Oc1ccccc1C)Oc1ccccc1C`: the “activation” value is -5.92% [at 81.1 µM] (inactive).

In the case of `CC(C)NCC(O)c1ccccc1Cl` (stereo not given), the “activation” value was 4.66% (inactive).

As for `CCCCCCCc1ccc(O)cc1`, the “activation” value was 7.55% (inactive).

On to `Cc1c([N+](=O)[O-])c(C)c([N+](=O)[O-])c(C(C)(C)C)c1[N+](=O)[O-]`, for which the “activation” value is -0.883% (inactive).

With `COC(=O)/C=C(\C)OP(=O)(OC)OC`, the “activation” value is 10.9% (inactive).

In the case of `CCOP(=S)(OCC)SC(CCl)N1C(=O)c2ccccc2C1=O` (stereo not given), the “activation” value is 1.04% (inactive).

Take `ClC1(Cl)C2(Cl)C3(Cl)C4(Cl)C(Cl)(Cl)C5(Cl)C3(Cl)C1(Cl)C5(Cl)C24Cl` (stereo not given): the “activation” value is 0.681% (inactive).

Consider `Nc1cc(Cl)ccc1Cl`, for which the “activation” value was 2.39% (inactive).

`CC(C)(C)c1ccc(OP(=O)(Oc2ccccc2)Oc2ccccc2)cc1`: the “activation” value was -2.55% [at 81.1 µM] (inactive).

Regarding `CC1(C)C(C=C(Cl)Cl)C1C(=O)OC(C#N)c1ccc(F)c(Oc2ccccc2)c1` (stereo not given), the “activation” value is 0.825% (inactive).

As for `CCN(CC)CCN1C(=O)CN=C(c2ccccc2F)c2cc(Cl)ccc21`, the “activation” value was -0.351% (inactive).
